PubChem BioAssay
Calls of active or inactive are those of the source.

Key:
[1] = tested on: PRMT1 (protein arginine N-methyltransferase 1); test: PRMT1 binders on small-molecule microarrays, primary screen, biochemical, small-molecule microarray, 635 nm fluorescence (AID 1088); conditions: small-molecule microarray binding, higher = more signal;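 note: binding of Prmt1 protein to compounds spotted on small-molecule microarray slides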
[2] = yeast growth modulation, basal conditions, primary screen, YJM789 clinical isolate, OD600, 24 h (AID 1089);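 note: growth of clinical yeast isolate S. cerevisiae YJM 789 seeded 1000 cells per well; test concentration not given here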; conditions: S. cerevisiae YJM789 growth, higher = more signal, called active from +8 up or from −8 down
[3] = fission yeast growth modulation, primary screen, strain 972, OD600, 24 h, no modulator (AID 1090);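 note: basal condition with compound alone and no growth modifier present; test concentration not given here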; conditions: S. pombe 972 growth, higher = more signal, called active from +8 up or from −8 down
[4] = S. cerevisiae growth modulation with rapamycin, primary screen, strain BY4716, OD600, 96 h (AID 1091); conditions: higher = more signal, called active from +8 up or from −8 down; note: test concentration not given here
[5] = target: Torsin-1A-interacting protein 2 (Homo sapiens) (UniProt Q8NFQ8); test: LULL1 binders on small-molecule microarray, primary screen, cell lysate, human LULL1 lysate, 635/667 nm fluorescence (AID 1092); conditions: hLULL1 lysate binding, 635 nm fluorescence, higher = more signal;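 note: probe is lysate of COS7 cells overexpressing human LULL1; score merges per-feature 667 nm fluorescence with signal-to-noise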
Chain of Torsin-1A-interacting protein 2 (Homo sapiens) (Q8NFQ8 whole entry, looked up): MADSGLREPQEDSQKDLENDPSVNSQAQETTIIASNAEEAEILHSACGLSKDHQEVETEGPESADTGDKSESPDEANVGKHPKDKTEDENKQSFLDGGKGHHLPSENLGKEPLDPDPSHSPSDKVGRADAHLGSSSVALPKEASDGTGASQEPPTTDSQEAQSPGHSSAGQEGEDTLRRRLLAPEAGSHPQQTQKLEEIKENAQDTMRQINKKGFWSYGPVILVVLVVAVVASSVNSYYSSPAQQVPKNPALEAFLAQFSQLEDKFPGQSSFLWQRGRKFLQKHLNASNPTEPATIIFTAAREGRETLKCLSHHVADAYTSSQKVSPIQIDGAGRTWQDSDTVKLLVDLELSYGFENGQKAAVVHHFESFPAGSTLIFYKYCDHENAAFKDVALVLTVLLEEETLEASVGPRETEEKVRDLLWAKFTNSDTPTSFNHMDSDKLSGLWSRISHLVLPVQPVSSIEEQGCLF

[6] = E. coli growth modulation, two-sided OD650, primary screen, E. coli filamentation project, strain DRC41, 24 h (AID 1093); conditions: OD650, 24 h, higher = more signal, called active from +8 up or from −8 down;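 note: MC1000 strain lacking acrAB efflux and sulA so SOS filamentation is blocked; test concentration not given here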
[7] = small-molecule microarray binders of probe aLefty2, primary screen, biochemical, biotinylated probe, 635/667 nm fluorescence (AID 1094); conditions: higher = more signal;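 note: score merges spot fluorescence near 667 nm with spot signal-to-noise ratio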
[8] = tested on: Noggin (protein binding on small-molecule microarray); test: Noggin binders on small-molecule microarray, primary screen, biochemical, 635/667 nm fluorescence (AID 1095); conditions: 635 nm fluorescence, higher = more signal;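 note: score merges 667 nm feature fluorescence with signal to noise over triplicate slides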
[9] = target: Neurogenic locus notch homolog protein 3 (Homo sapiens) (UniProt Q9UM47); test: NOTCH3 binders on small-molecule microarray, primary screen, biochemical, 635/667 nm fluorescence (AID 1096); conditions: NOTCH3 binding, 635 nm fluorescence, higher = more signal
Chain of Neurogenic locus notch homolog protein 3 (Homo sapiens) (Q9UM47 whole entry, looked up): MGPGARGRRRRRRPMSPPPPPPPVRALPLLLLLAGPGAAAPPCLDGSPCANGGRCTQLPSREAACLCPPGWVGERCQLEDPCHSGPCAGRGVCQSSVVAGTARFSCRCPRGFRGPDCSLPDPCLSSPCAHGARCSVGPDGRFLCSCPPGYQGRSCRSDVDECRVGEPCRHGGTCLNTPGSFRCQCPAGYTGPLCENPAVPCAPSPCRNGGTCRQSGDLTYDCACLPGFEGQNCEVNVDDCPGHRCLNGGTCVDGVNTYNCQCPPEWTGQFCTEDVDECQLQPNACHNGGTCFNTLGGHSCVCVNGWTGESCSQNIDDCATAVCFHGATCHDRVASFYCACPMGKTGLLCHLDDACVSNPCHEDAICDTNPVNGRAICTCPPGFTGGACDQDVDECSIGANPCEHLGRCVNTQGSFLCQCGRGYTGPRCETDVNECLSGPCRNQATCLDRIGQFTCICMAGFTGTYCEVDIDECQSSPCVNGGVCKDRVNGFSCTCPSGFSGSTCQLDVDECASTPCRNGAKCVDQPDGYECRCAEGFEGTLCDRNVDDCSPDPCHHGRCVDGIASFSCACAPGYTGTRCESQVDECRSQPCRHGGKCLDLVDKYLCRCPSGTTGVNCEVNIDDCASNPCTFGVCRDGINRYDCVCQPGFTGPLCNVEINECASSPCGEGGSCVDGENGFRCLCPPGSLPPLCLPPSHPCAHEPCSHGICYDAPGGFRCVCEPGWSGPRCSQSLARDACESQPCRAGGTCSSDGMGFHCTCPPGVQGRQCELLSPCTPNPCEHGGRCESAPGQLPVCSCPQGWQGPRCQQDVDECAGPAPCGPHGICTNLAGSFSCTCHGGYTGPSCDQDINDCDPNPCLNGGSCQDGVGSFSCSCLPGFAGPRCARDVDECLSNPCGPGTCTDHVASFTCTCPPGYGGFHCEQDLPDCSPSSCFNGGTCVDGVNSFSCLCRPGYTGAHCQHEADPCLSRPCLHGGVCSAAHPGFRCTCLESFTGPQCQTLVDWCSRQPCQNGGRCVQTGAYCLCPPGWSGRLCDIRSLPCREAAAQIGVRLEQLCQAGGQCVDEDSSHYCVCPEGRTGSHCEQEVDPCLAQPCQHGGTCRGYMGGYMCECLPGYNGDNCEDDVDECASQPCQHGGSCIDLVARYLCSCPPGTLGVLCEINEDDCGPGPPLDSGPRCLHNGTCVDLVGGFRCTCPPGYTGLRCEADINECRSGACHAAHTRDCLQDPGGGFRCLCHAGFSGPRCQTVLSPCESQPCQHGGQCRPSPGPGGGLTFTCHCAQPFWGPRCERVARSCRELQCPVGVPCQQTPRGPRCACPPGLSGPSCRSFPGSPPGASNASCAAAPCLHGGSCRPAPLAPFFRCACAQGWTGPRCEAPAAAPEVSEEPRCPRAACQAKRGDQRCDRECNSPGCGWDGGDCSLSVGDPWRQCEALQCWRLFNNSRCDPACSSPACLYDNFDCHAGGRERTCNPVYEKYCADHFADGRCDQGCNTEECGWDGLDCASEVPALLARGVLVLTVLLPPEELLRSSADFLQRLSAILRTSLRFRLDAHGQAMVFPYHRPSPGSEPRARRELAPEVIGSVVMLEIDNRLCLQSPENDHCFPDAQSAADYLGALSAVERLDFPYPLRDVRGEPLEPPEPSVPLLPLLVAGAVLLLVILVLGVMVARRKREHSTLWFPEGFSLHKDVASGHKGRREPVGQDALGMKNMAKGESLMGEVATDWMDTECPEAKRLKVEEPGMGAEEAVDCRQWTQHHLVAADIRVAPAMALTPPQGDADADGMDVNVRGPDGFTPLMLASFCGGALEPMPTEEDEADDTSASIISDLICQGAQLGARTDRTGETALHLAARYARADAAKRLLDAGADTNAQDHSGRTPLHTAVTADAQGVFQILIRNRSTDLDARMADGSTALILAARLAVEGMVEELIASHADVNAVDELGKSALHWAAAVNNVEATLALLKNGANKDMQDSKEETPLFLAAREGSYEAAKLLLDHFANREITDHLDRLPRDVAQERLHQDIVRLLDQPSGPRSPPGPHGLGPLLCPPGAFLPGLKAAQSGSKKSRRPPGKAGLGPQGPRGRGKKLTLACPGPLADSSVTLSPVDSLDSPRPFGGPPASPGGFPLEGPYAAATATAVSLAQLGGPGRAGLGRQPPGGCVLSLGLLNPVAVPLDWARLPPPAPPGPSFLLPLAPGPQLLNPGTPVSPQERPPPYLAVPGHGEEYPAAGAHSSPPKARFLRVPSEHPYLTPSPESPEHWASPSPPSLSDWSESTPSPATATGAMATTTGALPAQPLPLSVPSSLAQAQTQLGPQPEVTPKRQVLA

[10] = small-molecule microarray binders of probe aEGFR, primary screen, biochemical, biotinylated probe, 635/667 nm fluorescence (AID 1097); conditions: higher = more signal;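 note: probe is a biotinylated anti-EGFR antibody binding compounds printed on slides; score combines fluorescence near 667 nm and signal to noise of each spot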
[11] = tested on: Plasmodium falciparum Sir2 (PF13_0152, Sir2A); test: pfSir2 binders on small-molecule microarrays, primary screen, biochemical, small-molecule microarray, 635 nm fluorescence (AID 1098); conditions: small-molecule microarray binding, fluorescence 635 nm; higher = more signal;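 note: score merges spot fluorescence intensity with its signal-to-noise ratio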
[12] = small-molecule microarray binders of probe aDKK1, primary screen, biochemical, biotinylated probe, 635/667 nm fluorescence (AID 1099); conditions: higher = more signal;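 note: score merges 667nm spot fluorescence with signal to noise across triplicate slides; reference of the scale not given here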
[13] = small-molecule microarray binders of probe aCHRDL2, primary screen, biochemical, biotinylated probe, 635/667 nm fluorescence (AID 1100); conditions: higher = more signal
[14] = splicing luciferase reporter signal modulators, primary screen, spliceosome inhibition project, cell-based, HEK293, splice +/- reporter (AID 1101); conditions: luminescence, 24 h, higher = more signal, called active from +8 up or from −8 down;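 note: HEK293 cells carrying a splicing-competent luciferase reporter gene; test concentration not given here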
[15] = target: Fibroblast growth factor 10 (Homo sapiens) (UniProt O15520); test: FGF10 binders on small-molecule microarrays, primary screen, biochemical, small-molecule microarray, 635 nm fluorescence (AID 1102); conditions: FGF10 binding, fluorescence 635 nm, higher = more signal
Chain of Fibroblast growth factor 10 (Homo sapiens) (O15520 whole entry, looked up): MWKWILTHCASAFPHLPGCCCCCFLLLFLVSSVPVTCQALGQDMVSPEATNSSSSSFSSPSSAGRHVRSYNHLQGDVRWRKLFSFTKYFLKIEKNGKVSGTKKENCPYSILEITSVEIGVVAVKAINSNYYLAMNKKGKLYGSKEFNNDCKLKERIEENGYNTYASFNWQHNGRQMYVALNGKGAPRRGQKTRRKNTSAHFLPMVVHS

[16] = tested on: glycogen synthase kinase-3 (GSK3A per assay name; protocol says GSK3B); test: GSK3 binders on small-molecule microarrays, primary screen, biochemical, small-molecule microarray, 635 nm fluorescence, GSK3A (AID 1103); conditions: small-molecule microarray binding, fluorescence 635 nm; higher = more signal; note: the record names both GSK3A and GSK3B
[17] = target: Epidermal growth factor receptor (Homo sapiens) (UniProt P00533); test: EGFR binders on small-molecule microarrays, primary screen, biochemical, small-molecule microarray, 635 nm fluorescence (AID 1104); conditions: EGFR binding, higher = more signal;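 note: score merges 667 nm emission intensity with spot signal to noise over triplicate slides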
Chain of Epidermal growth factor receptor (Homo sapiens) (P00533 whole entry, looked up): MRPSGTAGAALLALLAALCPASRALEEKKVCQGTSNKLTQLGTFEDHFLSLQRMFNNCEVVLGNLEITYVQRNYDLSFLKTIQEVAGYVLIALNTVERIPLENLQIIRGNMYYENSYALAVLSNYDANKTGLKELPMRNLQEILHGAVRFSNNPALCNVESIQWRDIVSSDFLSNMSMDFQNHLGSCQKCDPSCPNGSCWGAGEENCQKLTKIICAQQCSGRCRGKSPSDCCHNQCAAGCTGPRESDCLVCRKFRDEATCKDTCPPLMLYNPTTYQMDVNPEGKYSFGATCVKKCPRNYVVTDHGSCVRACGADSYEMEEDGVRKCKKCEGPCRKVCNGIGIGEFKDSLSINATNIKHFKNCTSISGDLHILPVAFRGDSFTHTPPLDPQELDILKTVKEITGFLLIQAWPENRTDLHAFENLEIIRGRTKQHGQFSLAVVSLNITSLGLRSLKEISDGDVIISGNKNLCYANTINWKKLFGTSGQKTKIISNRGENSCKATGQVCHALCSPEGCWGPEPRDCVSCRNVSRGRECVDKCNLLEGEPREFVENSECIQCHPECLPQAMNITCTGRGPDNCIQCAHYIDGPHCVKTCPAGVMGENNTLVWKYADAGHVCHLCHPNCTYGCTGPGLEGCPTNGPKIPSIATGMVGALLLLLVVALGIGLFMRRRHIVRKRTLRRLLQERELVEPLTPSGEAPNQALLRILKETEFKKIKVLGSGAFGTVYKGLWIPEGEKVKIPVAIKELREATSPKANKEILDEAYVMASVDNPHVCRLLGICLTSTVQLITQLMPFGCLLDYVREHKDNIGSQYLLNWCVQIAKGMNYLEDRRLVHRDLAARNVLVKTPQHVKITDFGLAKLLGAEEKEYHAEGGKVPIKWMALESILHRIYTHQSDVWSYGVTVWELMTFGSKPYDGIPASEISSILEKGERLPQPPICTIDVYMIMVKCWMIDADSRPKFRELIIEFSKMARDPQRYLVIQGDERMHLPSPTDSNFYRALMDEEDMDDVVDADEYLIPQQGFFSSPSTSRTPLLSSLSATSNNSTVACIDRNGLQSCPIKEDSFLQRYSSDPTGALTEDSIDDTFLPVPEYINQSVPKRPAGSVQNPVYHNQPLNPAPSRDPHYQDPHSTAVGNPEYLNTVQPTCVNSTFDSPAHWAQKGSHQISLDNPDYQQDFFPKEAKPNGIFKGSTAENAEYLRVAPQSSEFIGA

[18] = target: Follistatin-related protein 3 (Homo sapiens) (UniProt O95633); test: FSTL3 binders on small-molecule microarrays, primary screen, biochemical, small-molecule microarray, 635 nm fluorescence (AID 1105); conditions: FSTL3 binding, higher = more signal;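 note: score merges emission near 667 nm and signal to noise per printed spot across three slides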
Chain of Follistatin-related protein 3 (Homo sapiens) (O95633 whole entry, looked up): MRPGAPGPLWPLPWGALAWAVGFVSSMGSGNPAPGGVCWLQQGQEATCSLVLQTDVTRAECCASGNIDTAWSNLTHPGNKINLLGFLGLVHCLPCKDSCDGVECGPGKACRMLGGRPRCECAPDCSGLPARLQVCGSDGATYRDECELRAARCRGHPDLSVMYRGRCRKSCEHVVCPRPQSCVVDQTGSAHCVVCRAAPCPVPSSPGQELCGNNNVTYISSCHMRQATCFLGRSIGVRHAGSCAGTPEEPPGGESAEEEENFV

[19] = target: Dickkopf-related protein 1 (Homo sapiens) (UniProt O94907); test: DKK1 binders on small-molecule microarrays, primary screen, biochemical, small-molecule microarray, 635 nm fluorescence scan (AID 1106); conditions: DKK1 binding, higher = more signal;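 note: score merges emission near 667 nm with signal to noise over three replicate slides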
Chain of Dickkopf-related protein 1 (Homo sapiens) (O94907 whole entry, looked up): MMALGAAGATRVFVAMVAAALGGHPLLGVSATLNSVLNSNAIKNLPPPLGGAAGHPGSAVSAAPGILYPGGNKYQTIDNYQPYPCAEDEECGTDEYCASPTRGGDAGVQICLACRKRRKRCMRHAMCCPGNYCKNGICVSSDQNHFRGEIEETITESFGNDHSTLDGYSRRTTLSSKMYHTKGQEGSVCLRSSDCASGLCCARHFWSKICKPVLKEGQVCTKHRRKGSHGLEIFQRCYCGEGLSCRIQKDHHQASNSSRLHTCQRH

[20] = tested on: Inhibin beta A chain (activin A); test: INHBA (activin A) binders on microarrays, primary screen, biochemical, small-molecule microarray, 635 nm fluorescence scan (AID 1107); conditions: small-molecule microarray binding, higher = more signal;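 note: mouse activin A protein probed at 4.33 µg/mL on printed slides; score merges bound-protein fluorescence near 667 nm with spot signal-to-noise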

| Structure (SMILES) | composite z-score [1] | z-score [2] | z-score [3] | z-score [4] | composite z-score [5] | z-score [6] | composite z-score [7] | composite z-score [8] | composite z-score [9] | composite z-score [10] | composite z-score [11] | composite z-score [12] | composite z-score [13] | z-score [14] | composite z-score [15] | composite z-score [16] | composite z-score [17] | composite z-score [18] | composite z-score [19] | composite z-score [20] |
| --- | --- | --- | --- | --- | --- | --- | --- | --- | --- | --- | --- | --- | --- | --- | --- | --- | --- | --- | --- | --- |
| CCCCCN1CC=CC23O[C@@H]4/C=C\CCCOC(=O)C4[C@H]2C(=O)N(C(C)CO)[C@@H]3C1=O (stereo not given in full) | 1.14 | -0.145 (inactive) | -1.52 (inactive) | -0.744 (inactive) | 1.86 | 0.815 (inactive) | -0.125 | -1.33 | -0.365 | -0.213 | 2.01 | -0.339 | 0.525 | 0.1 (inactive) | -1.43 | -1 | -1.07 | -0.706 | -0.964 | -0.57 |
| COC(=O)[C@@]1(Cc2ccc(F)cc2)[C@H]2c3cc(C(=O)N4CCCC4)n(Cc4ccc(C)c(F)c4F)c3C[C@H]2CN1C(=O)c1ccccc1 | -1.69 | 0.0074 (inactive) | -0.0098 (inactive) | 0.378 (inactive) | 0.919 | -0.477 (inactive) | 0.136 | -0.849 | -0.338 | -0.111 | 0.961 | 0.902 | 0.931 | -4.09 (inactive) | -0.291 | -0.931 | -0.499 | -1.07 | -0.453 | 1.42 |
| CCOc1cc(C(O)C2C=CC3C(=O)NC(=O)C3N2Nc2ccc(Cl)cc2Cl)ccc1O (stereo not given) | -1.54 | -1.36 (inactive) | -1.29 (inactive) | 0.339 (inactive) | 0.0486 | -0.847 (inactive) | 0.0717 | -0.26 | -1.31 | -0.16 | -0.402 | 0.737 | 0.942 | 1.22 (inactive) | -0.251 | -0.848 | -0.238 | -0.859 | -0.765 | 1.37 |
| CC(C)(C)OC(=O)COc1cccc(C(=O)CCN2CCOCC2)c1 | 1.34 | -0.728 (inactive) | -19.8 (active) | -2.13 (inactive) | 0.557 | 0.328 (inactive) | -0.126 | -0.0786 | -0.529 | -0.0815 | 0.213 | 0.684 | 0.929 | 0.849 (inactive) | -0.189 | 0.136 | -0.67 | -0.272 | -0.285 | 1.54 |
| C#CCN(Cc1ccccc1Br)[C@H](/C=C/c1ccccc1)[C@@H](O)Cc1ccccc1 | -0.384 | 0.737 (inactive) | -12.7 (active) | 1.38 (inactive) | 0.98 | 1.44 (inactive) | 0.195 | -1.24 | -0.623 | -0.397 | -0.699 | 0.12 | 0.857 | -1.51 (inactive) | -0.636 | -0.705 | -1.45 | -1.21 | -1.42 | 1.35 |
| CC1CC/C=C\[C@H]2OC34C=CCN(c5ccc6ccccc6c5)C(=O)[C@H]3N(CCCO)C(=O)[C@@H]4C2C(=O)O1 (stereo not given in full) | -0.131 | 0.116 (inactive) | 0.398 (inactive) | 0.799 (inactive) | -0.546 | -0.696 (inactive) | -0.136 | -1.32 | -0.562 | -0.193 | 0.0565 | -0.179 | 1.07 | 0.738 (inactive) | -1.32 | -0.592 | -1.2 | -0.912 | -2.16 | -0.223 |
| COC(=O)[C@@]1(Cc2ccc(OC)cc2)[C@H]2c3cc(C(=O)N(C)C)n(Cc4ccc(OC(F)(F)F)cc4)c3C[C@H]2CN1C(=O)c1ccccc1 | -0.708 | 0.461 (inactive) | 1.08 (inactive) | 0.649 (inactive) | 3.39 | -1.08 (inactive) | 0.106 | -0.588 | -0.354 | 0.0139 | 0.518 | 0.34 | 1.15 | 1.32 (inactive) | -0.19 | -0.448 | -0.274 | -0.558 | -0.995 | 0.771 |
| CC(=O)NCCCC[C@@H]1NC(=O)[C@@H]2C[C@H](C(=O)NCCCCCN)[C@H](c3ccc(O)cc3)N2C1=O | 1.32 | 0.0163 (inactive) | -0.747 (inactive) | 0.536 (inactive) | 2.25 | 2.29 (inactive) | 0.5 | 0.61 | 1.14 | 0.328 | 1.49 | 1.07 | 0.656 | 0.194 (inactive) | 1.23 | 1.28 | 0.662 | 1.02 | 1.33 | 1.26 |
| O=C1OCCC=C[C@H]2OC34C=CCN(Cn5nnc6ccccc65)C(=O)[C@H]3N(CCCO)C(=O)[C@@H]4C12 (stereo not given in full) | -1.72 | 0.0799 (inactive) | -0.973 (inactive) | -0.342 (inactive) | -1.7 | 1.81 (inactive) | -0.209 | -0.677 | -0.99 | -0.264 | -0.783 | -0.264 | 0.0963 | -1.05 (inactive) | -0.583 | -0.789 | -0.72 | -1.46 | -0.454 | 0.148 |
| CCOC(=O)C[C@H]1[C@H](OC(=O)Cc2ccc3c(c2)OCO3)[C@@H](NC(=O)c2ccc3ccccc3n2)c2cc(OCCCO)ccc2N1C(=O)c1ccc2ccccc2n1 | 0.755 | -2.47 (inactive) | -1.99 (inactive) | -0.727 (inactive) | 1.03 | 2.22 (inactive) | -0.0708 | 0.719 | 0.497 | -0.124 | 0.138 | 0.0134 | -0.0731 | -1.63 (inactive) | 0.813 | 0.495 | 0.267 | 0.492 | 0.483 | 0.265 |
